Source: PubChem
KB-V1 cytotox: kills drug-selected multidrug resistant KB-V1 cells. 400,000 tested, 3.4% active. KB-V1 MDR cells viability, CellTiter-Glo, 72 h. Potency, µM (series often up to 46.1 µM), actives largely listed as cytotoxic. AID 1347076; also: nearly all actives have a fitted effect of over 60% in size
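Luminescent ATP read-out (CellTiter-Glo, 10 min) measures survival of drug-selected KB-V1 MDR cells after 72 h, 37 degrees C compound exposure. Medium: phenol-red-free DMEM, 10% FBS. Values from fitted concentration-response curves.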
MCF10A rereplic: DNA re-replication induction in MCF 10a cells | MCF 10A DNA re-replication, Hoechst nuclear intensity, 48 h | Potency, µM (top dose mostly 46.1 µM), most hits filed as activators | 350,000 tested, 2.9% active; also: nearly all actives have a fitted effect of over 50% in size
KB-3-1 tox: kills parental KB-3-1 adenocarcinoma cells. 400,000 tested, 1.4% active. Potency, µM (top dose mostly 46.1 µM), actives largely listed as cytotoxic. KB-3-1 viability, CellTiter-Glo ATP luminescence, 72 h; also: nearly all actives have a fitted effect of over 60% in size
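Screening of KB-3-1 cells (DMEM, 10% FBS, phenol-red free) ran from lowest to highest compound concentration; after 72 h at 37 °C viability was read luminescently and curves fitted.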
Giardia killer: Giardia lamblia killing | Giardia lamblia trophozoite viability | activity change, % at 7.66 µM, hits read low | 340,000 tested, 0.15% active | AID 540267; in the data active = activity change below about -80%; inconclusive = between about -30% and that limit;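 also: parasites exposed to compound for two days anaerobically before the ATP read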
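Giardia lamblia trophozoites (100 cells/well) were incubated with compounds for 48 h at 37 deg C under anaerobic conditions. Viability was read as ATP content by one-step luminescence after 15-30 min at room temperature.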
SW480 rereplic: induces DNA re-replication in SW480 colon adenocarcinoma cells | SW480 DNA re-replication, Hoechst DNA content imaging, 48 h | Potency, µM (highest dose often 46.1 µM), most hits filed as activators | 340,000 tested, 1.8% active; also: nearly all actives have a fitted effect of over 55% in size
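First, 250 cells per well were seeded. Next, compound or vehicle (23 nL) was pinned in, plates sat 48 hr at 37 C. Finally Hoechst was added for 40 min before fluorescence scanning.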
S-ASM inh: human S-ASM enzyme inhibition; P17405; placental ASM, HMU-PC fluorogenic substrate, 60 min; Potency, µM (series often up to 57.5 µM), hits mostly inhibitors; 340,000 tested, 0.006% active
Target sequence (P17405 47-631 limits assumed): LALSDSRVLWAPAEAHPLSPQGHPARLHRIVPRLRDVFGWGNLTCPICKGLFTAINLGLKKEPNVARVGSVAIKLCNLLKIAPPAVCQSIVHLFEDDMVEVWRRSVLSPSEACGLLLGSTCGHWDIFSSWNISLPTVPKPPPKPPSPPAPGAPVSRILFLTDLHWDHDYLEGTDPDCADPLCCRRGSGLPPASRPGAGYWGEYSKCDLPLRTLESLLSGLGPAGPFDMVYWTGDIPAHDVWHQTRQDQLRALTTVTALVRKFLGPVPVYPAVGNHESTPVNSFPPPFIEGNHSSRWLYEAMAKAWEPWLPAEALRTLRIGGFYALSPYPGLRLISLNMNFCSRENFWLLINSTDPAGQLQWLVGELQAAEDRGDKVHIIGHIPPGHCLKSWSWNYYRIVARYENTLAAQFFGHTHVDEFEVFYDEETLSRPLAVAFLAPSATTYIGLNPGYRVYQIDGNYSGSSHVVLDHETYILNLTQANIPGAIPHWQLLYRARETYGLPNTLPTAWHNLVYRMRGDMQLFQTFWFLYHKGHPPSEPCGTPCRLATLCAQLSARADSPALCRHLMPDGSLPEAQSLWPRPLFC
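Fluorescence read-out (Ex 386 nm, Em 447 nm) after stopping the reaction at pH 10. Enzyme: ASM from human placenta; substrate HMU-PC0, 9 uM final; 60 min, 37 °C. Compound preincubation 10 min, ambient temperature.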
Large screens that a line does not name were inactive; ! = a repeat was not active. In the library only some 6.9% were active in any assay of this set; here they are far more common. Unless noted, calls follow the shape of the dose curve; as a rule, active = well fitted curve in the direction sought with a large enough effect; inconclusive = small, poorly fitted or top-dose-only effect, or another doubt; inactive = no such curve, though single readings can be large; an effect the other way counts as inactive or inconclusive.

CC(=O)NCCCc1ccc(C(=O)COC(=O)CNC(=O)c2ccc3ccccc3c2)cc1	KB-V1 cytotox inconclusive, KB-3-1 tox inconclusive (no result: MCF10A rereplic, SW480 rereplic, S-ASM inh)
CCOCCn1ccc2c(OCC(=O)Nc3cc(C(F)(F)F)ccc3Cl)cccc2c1=O	none (no result: MCF10A rereplic, Giardia killer, SW480 rereplic, S-ASM inh)
COc1ccc2c(c1)CC(NC(=O)Nc1c(C)cc(C)cc1C)CO2 (centres undefined)	none (no result: MCF10A rereplic, Giardia killer, SW480 rereplic, S-ASM inh)
CCOc1ccc(CCNC(=O)CN(C)S(=O)(=O)c2cccs2)cc1OCC	KB-V1 cytotox 4.6µM
CCCN(CC(=O)Nc1ccccc1C)C(=O)c1cc2ccccc2oc1=O	none (no result: MCF10A rereplic, Giardia killer, SW480 rereplic, S-ASM inh)
O=S(=O)(NCCSc1nnnn1-c1ccccc1)c1cccs1	KB-V1 cytotox 16µM
O=C(Cn1cc(S(=O)(=O)c2ccccc2)c(=O)c2cc(Cl)ccc21)Nc1ccc2c(c1)OCO2	KB-V1 cytotox inconclusive (no result: MCF10A rereplic, Giardia killer, SW480 rereplic, S-ASM inh)
Cc1ccc(/C=C/c2onc(C)c2S(=O)(=O)N2CCC(C(=O)N3CCN(c4cccc(C)c4)C(C)C3)CC2)cc1 (centres undefined)	none (no result: MCF10A rereplic, Giardia killer, SW480 rereplic, S-ASM inh)
Cc1cc(C)c2c(n1)nn1c(C)c(CCC(=O)NCc3ccccc3Cl)c(C)nc21	none (no result: MCF10A rereplic, Giardia killer, SW480 rereplic, S-ASM inh)
CCCCCNC(=O)c1nc(-c2c(F)cccc2F)oc1-c1ccccc1	none (no result: MCF10A rereplic, Giardia killer, SW480 rereplic, S-ASM inh)
Brc1ccccc1-c1nnc2sc(-c3ccc4c(c3)OCCO4)nn12	KB-V1 cytotox inconclusive, MCF10A rereplic 6.51µM, SW480 rereplic inconclusive
COc1ccccc1NC(=O)COc1ccccc1	MCF10A rereplic inconclusive, SW480 rereplic inconclusive
COc1ccc(C(=O)OCC(=O)c2c[nH]c3ccccc23)cc1OC	none
O=C(Nc1ccccc1)[C@@H]1CC=C[C@@H]2CCN(Cc3ccc(Cl)c(Cl)c3)C(=O)[C@@H]21	KB-V1 cytotox 21µM!
COc1ccc(-c2c(C(F)(F)F)[nH]n3c(=O)cc(-c4ccccc4)nc23)cc1	KB-V1 cytotox inconclusive, MCF10A rereplic 2.6µM, SW480 rereplic 29µM
C=CCn1c(=N)c(C#N)cc2c(=O)n3ccccc3nc21	MCF10A rereplic inconclusive, SW480 rereplic inconclusive
COc1ccc(Nc2nc(N3CCCC3)nc3ccccc23)c(OC)c1	KB-V1 cytotox inconclusive, MCF10A rereplic 18µM, SW480 rereplic inconclusive
C/C(N)=C(/C#N)C(=O)CSc1nnc(-c2ccc3c(c2)OCO3)o1	SW480 rereplic 12µM
Cn1c(=O)[nH]c(=O)c2c1nc([N+](=O)[O-])n2Cc1ccccc1	KB-V1 cytotox inconclusive, MCF10A rereplic 2.1µM, KB-3-1 tox inconclusive
C=CC[n+]1cccc2cccc(O)c21	none (no result: MCF10A rereplic, Giardia killer, SW480 rereplic, S-ASM inh)
Nc1nc2c(nc(N3CCOCC3)n2COCCO)c(=O)[nH]1	KB-V1 cytotox inconclusive (no result: MCF10A rereplic, Giardia killer, SW480 rereplic, S-ASM inh)
O=C(COc1coc(CN2CCN(c3ccc(F)cc3)CC2)cc1=O)NC1CCCC1	none
CCOC(=O)c1snc(C(=O)NC2CCCCC2)c1N	none
Cc1ccc(NC(=O)CSc2nc(=O)n(Cc3ccco3)c3c2CCC3)cc1F	none (no result: MCF10A rereplic, Giardia killer, SW480 rereplic, S-ASM inh)
CCOc1ccccc1CNC(=O)C1CCN(c2nnc(C)c3c(C)n(-c4ccc(C)cc4)nc23)CC1	MCF10A rereplic 23µM, KB-3-1 tox inconclusive, SW480 rereplic inconclusive
O=C(O)c1ccccc1C(=O)NNc1ccc(Cl)cc1	MCF10A rereplic 4.6µM
COc1ccc(OC)c2nc3c(C(=O)NCCN(C)C)cccc3nc12	KB-V1 cytotox 21µM, MCF10A rereplic inconclusive, KB-3-1 tox inconclusive, SW480 rereplic inconclusive
CC(=O)N(C)c1ccc(/C=C2\C=Cc3ccccc32)cc1	none (no result: MCF10A rereplic, Giardia killer, SW480 rereplic, S-ASM inh)
Cc1ccc(OCC(=O)c2cc(C)n(-c3ccccc3)c2C)c([N+](=O)[O-])n1	KB-V1 cytotox 21µM, MCF10A rereplic inconclusive, KB-3-1 tox 8.2µM, Giardia killer -102
CCC(C)n1c(=N)c(C(=O)NC2CCCCC2)cc2c(=O)n3cc(C)ccc3nc21 (centres undefined)	KB-V1 cytotox inconclusive (no result: MCF10A rereplic, Giardia killer, SW480 rereplic, S-ASM inh)
CCC(C)(C)C1CCc2c(sc(N)c2C(N)=O)C1 (centres undefined)	MCF10A rereplic inconclusive
CCOc1ccc(NC(=O)CSc2nc(C)c(C(=O)Nc3ccccc3)c(-c3ccc(Cl)cc3)c2C#N)cc1	none (no result: MCF10A rereplic, Giardia killer, SW480 rereplic, S-ASM inh)
CC(C)=CCC/C(C)=C/C(N)=O	none
